Our source for the inhibition values is ChEMBL document CHEMBL3433997, “St. Jude Leishmania screening dataset” (2016).

For orientation: inhibition means the change of the read-out against control, counted positive when it falls.

Molecules are shown by their SMILES.

The target in the experiment is Glucose transporter (Leishmania mexicana) (UniProt O61059). Description: ST_JUDE_LEISH: Cytotoxicity at 2uM final concentration against transgenic Leishmania Mexicana promastigotes LmGT2 that are glucose transport deficient and complemented with the L. Mexicana glucose transporter 2. Activity is measured by DNA content using SYBR green in vitro. Format: functional.
With `Oc1ccc(CCNc2nc(N/N=C/C=C/c3ccc(Cl)cc3)nc(N3CCNCC3)n2)cc1`, the inhibition was 0.91%.
With `CCc1ccc(CN2CCCCC(NC(=O)c3cc(-c4ccccc4F)cs3)C2)cc1` (stereo unspecified), the inhibition is 1.12%.
In the case of `CC(C)(C)n1nnnc1C(c1cccnc1)N(Cc1ccccc1)Cc1ccc(Cl)cc1` (stereo unspecified) it was 2.8%; in that of `COc1cc(Cc2cnc(N)nc2N)cc(OCCCS(=O)(=O)O)c1OC`, 3.36%.
In the case of `NC12CC3CC(CC(C3)C1)C2` it was 4.45%; in that of `CCN(CCCNc1nc(=S)[nH]c2cc(OC)c(OC)cc12)c1ccccc1`, -4.13%; in that of `O=C(NCCc1cccc(F)c1)c1cc(Br)cc(N2CCN(c3ccncc3)CC2)c1`, 3.44%.
In the case of `CCCOc1ccc2ccccc2c1CNCCCCCCNCc1c(OCCC)ccc2ccccc12` it was -1.19%; in that of `Cc1cc(N[C@@H](CC(C)C)C(=O)NCc2cccc(F)c2)nc(NCCc2ccc(F)cc2)n1`, 4.36%.
In the case of `Cc1ccc(C2(C)CN(CCCOc3cccc(-c4ccc(C(=O)NC(C)C)cc4)c3)CCO2)cc1` (stereo unspecified), the inhibition is 0.85%.
As to `CCCS(=O)(=O)c1nc(S(=O)(=O)c2ccc(Cl)cc2)c(N2CCCCC2)s1`, the inhibition is -1.01%.
Regarding `O=C(/C=C/c1ccc(Cl)c(Cl)c1)NCCCCCN1CCC(NC(=O)Nc2ccc(Br)cc2)CC1`, the inhibition is -0.46%.
In the case of `CCCCNCc1ccc(-c2nc(CN(CCCN3CCN(C)CC3)C(=O)Nc3cccc(Cl)c3)cs2)cc1` it was 5.61%; in that of `O=C(Nc1ccc(OC2CCN(Cc3ccccc3)CC2)c(Cl)c1)c1ccsc1`, 2.24%; in that of `c1ccc(C23NC(=Nc4nc5ccccc5[nH]4)NC2(c2ccccc2)NC(=Nc2nc4ccccc4[nH]2)N3)cc1` (stereo unspecified), 5.58%.
In the case of `CC(CCCCCC(=O)Nc1ccc(CC(C)NCCc2cccc(Cl)c2)cc1)NCCc1cccc(Cl)c1` (stereo unspecified) it was 9.83%.
